These results are taken from PubChem BioAssay (Tox21).

“And” between values parts separate entries of the source, which are not always exact repeats. Identical values can stand only once. Unmarked numbers belong to inactive results. Results filed as inconclusive are left out. The source made the active and inactive calls. Unless noted, the call rests on the fitted dose curve; in most records, active means well fitted curve in the direction sought with a large enough effect in the repeat runs; inconclusive means weak or mixed curves; inactive means no such curve, though single readings can be large; an effect the other way counts as inactive or inconclusive.

Experiment [1] addresses Progesterone receptor (Homo sapiens) (UniProt P06401). Description: qHTS assay to identify small molecule agonists of the progesterone receptor (PR) signaling pathway (AID 1346784; calls by dose curve; further: nearly all actives have a fitted effect of over 30% in size). In a few lines: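 PR-UAS-bla HEK 293T cells (beta-lactamase reporter under UAS) in 2% charcoal-stripped FBS, dosed with 23 nL compound after 6 hr, incubated 16hr at 37C. LiveBLAzer B/G FRET substrate added, fluorescence read after 2 hours.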

Experiment [2] in a line: Human pregnane X receptor (PXR) small molecule agonists, qHTS cell viability counter screen (AID 1346977). Further: nearly all actives have a fitted effect of over 50% in size. Further: potency means the concentration at half of the fitted maximal effect. In a few lines: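 PXR-Luc HepG2 cells (2,000/well, 5% charcoal-stripped FBS) preincubated 5 hr, then exposed to compounds 24 hr at 37 C. Viability read in the same wells by CellTiter-Fluor fluorescence, reagent added at 23 hr, 1 hr incubation.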
On the technique in general: qHTS replaces the single test concentration by a dilution series.

For experiment [3], the target named is Progesterone receptor (Homo sapiens) (UniProt P06401). The experiment in a line: qHTS assay to identify small molecule antagonists of the progesterone receptor (PR) signaling pathway (AID 1346795; active means well fitted inhibition curve with a large enough effect in the signal ratio in the repeat runs, not every such curve was filed as active; the % refers to the signal ratio; further: potency means the concentration at half of the fitted maximal effect). A digest of the protocol: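 PR-UAS-bla HEK293T cells with beta-lactamase reporter under UAS control, in 2% charcoal-stripped FBS, treated with compounds plus 1 nM promegestone (R5020, final) for 16 hr at 37C. Read-out: FRET beta-lactamase substrate fluorescence after 2 hr at room temperature.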

A short description of experiment [4]: qHTS assay to identify small molecule antagonists of the TGF-beta/Smad signaling pathway - cell viability counter screen (AID 1346824). Further: nearly all actives have a fitted effect of over 50% in size. Further: potency means the concentration at half of the fitted maximal effect. In a few lines:
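Cytotoxicity counter-screen run in the same wells as the beta-lactamase Smad reporter read: CellTiter-Glo luminescence after 30 min at room temperature. HEK 293T SBE-bla cells had 5 hr compound exposure at 37 C with TGF-beta1 (0.25 ng/mL stock).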

Experiment [5] in a line: qHTS assay to identify small molecule agonists of the TGF-beta/Smad signaling pathway - cell viability counter screen (AID 1346829). Further: nearly all actives have a fitted effect of over 45% in size. Further: potency means the concentration at half of the fitted maximal effect. On activity change, negative = cytotoxicity: top concentration of the series differs between compounds. A digest of the protocol:
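After overnight seating at 37 C and 5% CO2, reporter cells got compounds for 5 hr and FRET substrate for 2 hr; cell viability then came from CellTiter-Glo luminescence.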

Experiment [6] in a line: qHTS assay to identify small molecule agonists of the TGF-beta/Smad signaling pathway (AID 1346859; active means well fitted activation curve with a large enough effect in the signal ratio in the repeat runs, not every such curve was filed as active; the % refers to the signal ratio; further: series mostly up to about 77 µM). In a few lines: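 SBE-bla HEK293T cells plated overnight, then compound exposure for 5 h at 37 C. Beta-lactamase reporter read with LiveBLAzer B/G FRET substrate after 2 h at room temperature, fluorescence at 405 nm excitation, 460/530 nm emission.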
Experiment [7] concerns the target Thyrotropin-releasing hormone receptor (Homo sapiens) (UniProt P34981). The experiment in a line: qHTS assay to identify small molecule antagonists of the thyrotropin-releasing hormone receptor (TRHR) signaling pathway (AID 1346877; active means well fitted inhibition curve with a large enough effect in the repeat runs, not every such curve was filed as active; further: potency means the concentration at half of the fitted maximal effect; on activity, negative = inhibition: series mostly up to about 51 µM). In a few lines: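 Cells (TRHR-HEK293) are plated and kept 18 h at 37 °C/5% CO2. A calcium-sensitive dye is added for 2 h, compound follows for 5 min at room temperature, and TRH is then given at 1 nM final.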

The target is the same in experiment [8]. Description: qHTS assay to identify small molecule agonists of the thyrotropin-releasing hormone receptor (TRHR) signaling pathway (AID 1346891; calls by dose curve; further: series mostly up to about 58 µM). In a few lines: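 HEK293 cells expressing TRHR plated 18 h at 37 C/5% CO2, calcium dye-loaded 2 h at 37 C, then compound added (agonist mode); kinetic calcium fluorescence read 3 min at 1 s intervals; 15 concentrations in triplicate.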

Experiment [9] in a line: qHTS assay to identify small molecule antagonists of the progesterone receptor (PR) signaling pathway - cell viability counter screen (AID 1346798). Further: nearly all actives have a fitted effect of over 50% in size. Further: potency means the concentration at half of the fitted maximal effect. On activity change, negative = cytotoxicity: series mostly up to about 92 µM. A digest of the protocol:
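PR-UAS-bla HEK293T cells, 3,000/well in 2% charcoal-stripped FBS medium, dosed with compounds plus R5020 agonist and incubated 16 h at 37C. Viability then measured in the same wells by CellTiter-Glo luminescence after 30 min at RT.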

Experiment [10] in a line: qHTS assay to identify small molecule agonists of the progesterone receptor (PR) signaling pathway - cell viability counter screen (AID 1346799; calls by dose curve; further: nearly all actives have a fitted effect of over 45% in size; further: potency means the concentration at half of the fitted maximal effect). In a few lines: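 Counter screen in the PR-UAS-bla HEK293T wells (2% charcoal-stripped FBS, 16 h compound exposure at 37 C) after the bla read. CellTiter-Glo added, 30 min at room temperature, luminescence read as cell viability.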
On the % scale 0 is the no-effect control and ±100 the full control effect.

Thyrotropin-releasing hormone receptor (Homo sapiens), sequence (P34981 whole entry, looked up): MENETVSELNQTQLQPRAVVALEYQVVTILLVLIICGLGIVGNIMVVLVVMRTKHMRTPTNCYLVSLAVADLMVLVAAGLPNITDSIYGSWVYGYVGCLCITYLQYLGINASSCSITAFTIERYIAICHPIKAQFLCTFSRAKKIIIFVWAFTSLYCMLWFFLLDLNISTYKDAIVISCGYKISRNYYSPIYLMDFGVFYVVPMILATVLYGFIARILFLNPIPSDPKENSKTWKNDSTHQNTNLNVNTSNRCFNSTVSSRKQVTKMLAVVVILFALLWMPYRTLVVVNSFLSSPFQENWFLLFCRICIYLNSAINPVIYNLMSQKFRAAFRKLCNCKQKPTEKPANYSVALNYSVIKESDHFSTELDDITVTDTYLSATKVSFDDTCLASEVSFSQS
Progesterone receptor (Homo sapiens), sequence (P06401 whole entry, looked up): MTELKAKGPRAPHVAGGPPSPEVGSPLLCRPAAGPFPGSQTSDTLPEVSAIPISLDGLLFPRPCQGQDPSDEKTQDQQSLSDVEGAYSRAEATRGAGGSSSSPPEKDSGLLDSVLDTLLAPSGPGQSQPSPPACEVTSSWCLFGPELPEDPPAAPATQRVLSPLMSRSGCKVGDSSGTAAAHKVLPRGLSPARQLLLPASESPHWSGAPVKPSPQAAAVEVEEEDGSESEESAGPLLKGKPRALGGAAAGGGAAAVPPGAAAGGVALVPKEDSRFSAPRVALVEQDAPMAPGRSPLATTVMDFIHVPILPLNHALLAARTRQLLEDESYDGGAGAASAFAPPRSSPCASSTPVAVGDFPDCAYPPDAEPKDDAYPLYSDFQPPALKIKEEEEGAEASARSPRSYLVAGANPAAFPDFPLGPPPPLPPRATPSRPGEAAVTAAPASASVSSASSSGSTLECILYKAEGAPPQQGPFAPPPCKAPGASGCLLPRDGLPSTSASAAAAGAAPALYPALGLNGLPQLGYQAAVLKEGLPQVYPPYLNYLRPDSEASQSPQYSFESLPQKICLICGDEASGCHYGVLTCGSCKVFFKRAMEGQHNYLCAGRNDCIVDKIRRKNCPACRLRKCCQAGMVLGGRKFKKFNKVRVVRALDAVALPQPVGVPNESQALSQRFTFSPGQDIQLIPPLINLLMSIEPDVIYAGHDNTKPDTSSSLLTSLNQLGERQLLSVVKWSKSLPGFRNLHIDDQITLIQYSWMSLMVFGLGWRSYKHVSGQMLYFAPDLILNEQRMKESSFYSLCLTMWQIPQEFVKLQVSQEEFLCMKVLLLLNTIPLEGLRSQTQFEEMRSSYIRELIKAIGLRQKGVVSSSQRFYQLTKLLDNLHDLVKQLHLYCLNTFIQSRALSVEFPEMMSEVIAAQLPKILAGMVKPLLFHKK

For the molecule `COCCOCCO`, the Potency result in experiment [1] and in [2] was “inactive” in each case.
`CCCCC(O)(Cn1cncn1)c1ccc(Cl)cc1Cl` (centres undefined): in experiment [3], the Potency is 17.2 µM (active). The Potency entry in experiment [4], in experiment [5], in experiment [7] and in experiment [8] was “inactive” in each case. For the same molecule, the molecule was classed as inactive in experiment [6].
Consider `O=C(Nc1ccccc1)Nc1cnns1`, for which the Potency result in [4], in experiment [5], in experiment [7] and in [8] was “inactive” each time. The call in experiment [6] was inactive.
`COc1ccc(-c2ccccc2)cc1NNC(=O)OC(C)C`: the Potency entry in experiment [4], in [5], in experiment [7] and in experiment [8] was “inactive” in each case. Further, the result in experiment [6] was inactive.
As for `CNP(=O)(OC)Oc1ccc(C(C)(C)C)cc1Cl` (centres undefined), the Potency result in experiment [1], in [4], in [5], in [7], in [8] and in experiment [2] was “inactive” throughout. Besides, the outcome in [6] was inactive.
Regarding `CC(C)(C)c1cc([N+](=O)[O-])cc([N+](=O)[O-])c1O`, the Potency result in experiment [1], in experiment [5] and in experiment [7] was “inactive” throughout. Also, the call in experiment [6] was inactive. In addition, in experiment [2], the Potency is 6.84 µM (active).
Take `CC(C)(C)C(O)C(Oc1ccc(Cl)cc1)n1cncn1` (centres undefined): the Potency in experiment [9] is 54.5 µM (active). For the same molecule, the Potency entry in experiment [4], in experiment [5], in experiment [7], in experiment [8] and in experiment [2] was “inactive” each time. Besides, the result in [6] was inactive.
Turning to `COP(=O)(OC)O/C(=C/Cl)c1cc(Cl)c(Cl)cc1Cl`, in experiment [3], the Potency was 14.5 µM (active). For the same molecule, the Potency entry in [9], in experiment [10], in experiment [4], in [5], in experiment [7] and in experiment [8] was “inactive” each time. Moreover, the Potency result in experiment [2] is “inactive”. The result in experiment [6] was inactive.
For `IC(I)=C(I)I`, the Potency in experiment [3] was 17.2 µM (active); in experiment [9], 27.3 µM (active); in experiment [10], 27.3 µM (active); in [4], 43.6 µM (active); in [5], 43.6 µM (active); in experiment [7], 1.2 µM (active). The Potency in [2] is 17.2 µM (active). Also, the call in [6] was inactive. Besides, the Potency result in experiment [8] was “inactive”.
In the case of `C[C@]12CC[C@H]3[C@@H](CCC4=CC(=O)CC[C@@H]43)[C@@H]1CC[C@@H]2OC(=O)CCC1CCCCC1`, the Potency result in experiment [3], in experiment [9], in experiment [4], in experiment [5], in experiment [7] and in experiment [8] was “inactive” throughout. Besides, the Potency entry in experiment [2] was “inactive”. Moreover, the outcome in experiment [6] was inactive.
With `O=C(OC1CCCCC1)c1ccccc1C(=O)OC1CCCCC1`, the Potency in experiment [3] is 16.2 µM (active). The Potency entry in experiment [9], in experiment [5], in experiment [7] and in experiment [8] was “inactive” throughout. Also, in experiment [6], the molecule was called inactive.
Regarding `COc1nn(CSP(=S)(OC)OC)c(=O)s1`, the Potency entry in experiment [1], in experiment [4], in experiment [5], in experiment [7], in experiment [8] and in experiment [2] was “inactive” throughout. In addition, the molecule was classed as inactive in experiment [6].
With `C/C(=C\c1ccccc1)[N+](=O)[O-]`, the Potency is 68.6 µM (active) in [10] and 43.3 µM (active) in experiment [2]. Moreover, the Potency result in experiment [4], in experiment [5], in experiment [7] and in experiment [8] was “inactive” in each case.
Turning to `O=C(N[C@H](c1ccccc1)[C@@H]1CN2CCC1CC2)c1c(Cl)ccc(C(F)(F)F)c1Cl`, the Potency result in [1], in experiment [4] and in experiment [5] was “inactive” each time. For the same molecule, in [2], the Potency is 49.3 µM (active).
For `CCC(COC(=O)c1cc(OC)c(OC)c(OC)c1)(c1ccccc1)N(C)C` (centres undefined), the Potency entry in experiment [4], in experiment [5], in [7], in [8] and in [2] was “inactive” each time. Also, in [6], the molecule was classed as inactive.
For `NS(=O)(=O)C(F)(F)C(F)(F)C(F)(F)C(F)(F)C(F)(F)C(F)(F)C(F)(F)C(F)(F)F`, the Potency in experiment [9] was 9.69 µM (active). Besides, the Potency result in experiment [10], in experiment [4], in experiment [5], in experiment [7] and in [8] was “inactive” throughout. In experiment [6], the call was inactive.
Consider `BrCCCCBr`, for which the Potency result in experiment [9], in experiment [10], in experiment [5], in [7], in experiment [8] and in [2] was “inactive” throughout. Besides, the call in experiment [6] was inactive.
In the case of `CCOP(=O)(OCC)Oc1ccc([N+](=O)[O-])cc1`, in [3], the Potency is 17.4 µM (active) and 17.2 µM (active). Further, the Potency result in [9], in experiment [10], in experiment [4], in experiment [5] and in [2] was “inactive” each time. Further, in [6], the molecule was classed as inactive.
Turning to `Cc1ccccc1C(=O)Nc1cccc(OC(C)C)c1`, the Potency result in experiment [1], in experiment [4], in experiment [5], in experiment [7], in experiment [8] and in [2] was “inactive” in each case. Also, the molecule was classed as inactive in experiment [6].
In the case of `CC(c1ccc(O)cc1)(c1ccc(O)cc1)c1ccc(O)cc1`, in experiment [3], the Potency was 19.3 µM (active). The Potency entry in experiment [4] and in experiment [5] was “inactive” throughout. For the same molecule, the molecule was classed as inactive in [6].
Consider `CCCCCCCCCC(=O)O[C@H]1CC[C@H]2[C@@H]3CCC4=CC(=O)CC[C@@H]4[C@H]3CC[C@]12C`, for which the Potency entry in [9], in experiment [10], in experiment [4], in experiment [5], in [7] and in [8] was “inactive” throughout. Also, the Potency result in [2] is “inactive”. In addition, the molecule was classed as inactive in experiment [6].
For the molecule `S=C=NCc1ccccc1`, the Potency result in [10], in experiment [4], in experiment [5], in [7], in experiment [8] and in experiment [2] was “inactive” in each case. The call in experiment [6] was inactive.
As for `O=C(Nc1ccccc1)Nc1ccnc(Cl)c1`, the Potency entry in experiment [1] and in experiment [5] was “inactive” throughout. Moreover, the call in [6] was inactive. In experiment [2], the Potency was 43.3 µM (active).
Regarding `CN1C(=O)C(O)N=C(c2ccccc2)c2cc(Cl)ccc21` (centres undefined), the Potency entry in experiment [3], in [9], in experiment [4], in [5] and in experiment [2] was “inactive” each time. In [6], the molecule was called inactive.
On to `CO[C@@H]1[C@H](OC(=O)NC(=O)CCl)CC[C@]2(CO2)[C@H]1[C@@]1(C)O[C@@H]1CC=C(C)C`, for which, in experiment [3], the activity change, negative = inhibition is 6.82% [at 18.9 µM]. The activity change, negative = cytotoxicity was -12.2% [at 18.9 µM] in [9], -29% [at 19 µM] in experiment [10], 8.28% [at 15.8 µM] in experiment [5] and 1.62% [at 19 µM] in experiment [2]. For the same molecule, in experiment [4], the viability change, negative = cytotoxic is 3.4% [at 15.8 µM]. In addition, the activation is 3.24% [at 15.8 µM] in [6] and -0.27% [at 11.8 µM] in experiment [8]. Besides, the activity, negative = inhibition in [7] was 4.68% [at 10.5 µM].
Regarding `C=CC[C@]1(O)CC[C@H]2[C@@H]3CCC4=CC(=O)CCC4=C3C=C[C@@]21C`, the Potency result in experiment [9], in [4], in experiment [5], in experiment [7], in experiment [8] and in experiment [2] was “inactive” throughout.
